Paper PMC12136788
Changes are numbered by the printed parent chain. In all, about 24,000 sequences were measured (“enrichment r”: median about 0.99, highest 2% from about 3.7 on). This excerpt belongs to a sample that is enriched for the highest values.

B1: chr1:112309342:112309343:+_ENSG00000064703_ENST00000369702|hu_hu|FALSE|FALSE (ssRNA)
RNA: GGGAGUUCUACAGUCCGACGAUCUCUCCAGUACUCCUCAUAAUCCUGAUAGGUAUCAGAAAAACUCAGACGUAUUUCCCUAUGACAGUCAUACCAAUCAUCUUCCUGGGCUUCAGUCUGCAAUCUGAAGGAAGACCGCCUGGGCAACAGAGGAUUGAGCAUCA
B2: chr2:158287933:158287934:+_ENSMUSG00000027652_ENSMUST00000141497|mus_hu|FALSE|FALSE (ssRNA)
RNA: GGGAGUUCUACAGUCCGACGAUCAAGAGGUUGUUCCAGCAUUGCCAGGAUGACACUGUUAUCCAAGACAAAGUACCGGAAACUAUGCUUGUUUAUGGUUGGCAGCCUGGAGUAUUUAAUCAAAGUGGUCUCAUUCACAAGACUCAACAGAGGAUUGAGCAUCA
B3: chr3:179287964:179287965:+_ENSG00000136518_ENST00000429709|hu_hu|hu_hu_hu_mus_True|28_28 (ssRNA)
RNA: GGGAGUUCUACAGUCCGACGAUCCUUGAGUGGUGAGAUGGCCUCCAUGUUCUCCCUGGGCACGCGGAGGGCAUUGGUGUCUAUGUAGUAGGUGGGCCCGCCCUGCUUGCCUUUAUCACCAUCAAUCUCCAUCAUUGUACUUCCCAACAGAGGAUUGAGCAUCA
B4: chr4:131761308:131761309:-_ENSMUSG00000040025_ENSMUST00000102570|mus_mus|FALSE|FALSE (ssRNA)
RNA: GGGAGUUCUACAGUCCGACGAUCGCUGACUGUCCAUCAAUCAUGGCUCCACCUAAGGAGCUGGGUGCAUAAGCGUAAUUGCUACUAUAUCCAGAGCUUUGAGUAGACUGUCCCUGAGAACUGUUAUUUCCCCAUGCUGAGAAGCAACAGAGGAUUGAGCAUCA
B5: chr11:87793471:87793472:-_ENSMUSG00000020483_ENSMUST00000020775|mus_mus|mus_mus_mus_hu_False|8_98 (ssRNA)
RNA: GGGAGUUCUACAGUCCGACGAUCUGGACUUGAAAAUAAAAAAAAUAGCUGGAUCCCCCACCCCCCCACAUUGUCAACCCUACACGAGAGUUUUGAAGGCGACUCAUGAAAAUCAGCAGCUCAAACGAAUGACAACCCCCCACCCAACAGAGGAUUGAGCAUCA
B6: chr11:87793471:87793472:-_ENSMUSG00000020483_ENSMUST00000020775|mus_mus|mus_mus_mus_hu_False|8_68 (ssRNA)
RNA: B5 RNA with A41G, A44U, U45A, U70G
B7: chr11:87793471:87793472:-_ENSMUSG00000020483_ENSMUST00000020775|mus_mus|mus_mus_mus_hu_False|8_78 (ssRNA)
RNA: B5 RNA with A41G, A44U, U45A, A59C, C60A, C65U, C66U
B8: chr13:100193624:100193625:-_ENSMUSG00000052727_ENSMUST00000064762|mus_mus|motif|central (ssRNA)
RNA: GGGAGUUCUACAGUCCGACGAUCAAACCCUCAGAGUAAAAGAGCAGUGCGAAACAUACGCUUUACAGACGAAAAUAAACGGAAAUGUAAAUUUUGAAAUAAAUAACUAACAUAGAAAAUAAAAUGAGGUCAUUGUUCACUACCCAACAGAGGAUUGAGCAUCA
B9: chr16:94651144:94651145:+_ENSMUSG00000040785_ENSMUST00000117648|mus_hu|mus_mus_mus_hu_True|18_58 (ssRNA)
RNA: GGGAGUUCUACAGUCCGACGAUCAUUUUCUUGAAUCAAGUGGCGAAUAACAUAGUCCACUGCUUCAUUUAGAAAAUUUUUGCUAGAAAAACAGGUUGUAUAGUCUUCUGUGCUCAAAACCUUCCAAGAAAGCAAUUCUUUGAGCAACAGAGGAUUGAGCAUCA
B10: chr13:100193624:100193625:-_ENSMUSG00000052727_ENSMUST00000064762|mus_mus|FALSE|FALSE (ssRNA)
RNA: B8 RNA with G80U, G81A
B11: chr7:56127975:56127976:+_ENSG00000146731_ENST00000540286|hu_mus|FALSE|FALSE (ssRNA)
RNA: GGGAGUUCUACAGUCCGACGAUCUGGUCCUUUAACCAGUAAAGUGACAGAACGGGGAUUGUUACACUUCUCAAUAAAGGUGAACUUCUCCUCACCCAGUGUAUACUCAUAGACAAGCUCUGCAUGUCCCAAACAGUCAGGAUUCAACAGAGGAUUGAGCAUCA
B12: chr13:100201144:100201145:-_ENSMUSG00000052727_ENSMUST00000064762|mus_hu|FALSE|FALSE (ssRNA)
RNA: GGGAGUUCUACAGUCCGACGAUCCUCCUCCAUAGGUGGUAUCUUAUGUGAUAAACUGGAGUCCUGCAUGUCAGAAGGACUGUAGUCCACUUCAGUUGGCCCAUUUUCAGUGAUGUGAAGCACGCCUGCACCCACUGUAGGGUGCAACAGAGGAUUGAGCAUCA
B13: 95238312_95238432_61_3pUTR_ENSMUSG00000015522_ENSMUST00000090804|mouse|control|control (ssRNA)
RNA: GGGAGUUCUACAGUCCGACGAUCACCCUCGGUGGGAGGGGCAGCCGCCACCGAGCUGGGGGAGGGGAGGGAAGAGCCACUCCGCAGAUUAGGCACCUUACCGCCGCCACCGCUACCGCGGAAUCCAAGAUGGCGGACGCCCACCAACAGAGGAUUGAGCAUCA
B14: chr6:114274515:114274516:-_ENSG00000196591_ENST00000368632|hu_mus|motif|central (ssRNA)
RNA: GGGAGUUCUACAGUCCGACGAUCCAUCACGCGAUCUGUUGUAUAAAAAGCUUCCUCAACACCAUCACCAUGGUGGAUGUCGGUGUCAAUAUAUAAGACUCUCUGAUGAUACUUAAGUAAUUCGAGGAUGGCAAGCACAAUAUCCAACAGAGGAUUGAGCAUCA
B15: chr2:9570881:9570882:+_ENSG00000119203_ENST00000238112|hu_mus|hu_hu_hu_mus_False|28_58 (ssRNA)
RNA: GGGAGUUCUACAGUCCGACGAUCACUUGUCUUCUGAAGGAACCAGGGCAGGGCUCCACAGUGAUCCAAAUGGAAAUGACUAAUUAACAGAAGGUCGAUCUCAGCUGGGUCAAUUAAGUCAAUGUAAGGAAGGGCAUCCAUUCCCAACAGAGGAUUGAGCAUCA

biological target: T1, UNK ZnF1-3 (human, UniProt Q9C0B0 31-174); experiment: nsRBNS (natural sequence RNA bind-n-seq); RBNS binding buffer (assumed for nsRBNS): 25 mM Tris pH 7.5, 150 mM KCl, 3 mM MgCl2, 0.01% Triton X-100, 500 ug/ml BSA, 20 U/ml SUPERase-In, 4 C; UNK is unkempt and MSI1 is Musashi-1; names of the RNAs are library labels; protein concentration not given here; high values mean tight binding
T1 sequence: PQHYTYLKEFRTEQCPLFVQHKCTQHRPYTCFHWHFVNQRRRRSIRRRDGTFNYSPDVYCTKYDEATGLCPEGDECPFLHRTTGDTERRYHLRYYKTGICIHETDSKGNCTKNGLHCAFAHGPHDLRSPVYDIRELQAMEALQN

Going from B1 to B2, the binding signal falls from 0.941 enrichment R to 0.695 enrichment R.

Going from B3 to B4, the binding signal rises from 0.667 enrichment R to 1.1 enrichment R.

First: B5
Second: B6
The binding signal of the first is higher: 4.4 enrichment R for the first, 2.23 enrichment R for the second.

Going from B7 to B8, the binding signal rises from 1.99 enrichment R to 4.16 enrichment R.

Going from B9 to B10, the binding signal rises from 0.507 enrichment R to 9.34 enrichment R.

First: B11
Second: B12
The binding signal of the first is lower: 0.526 enrichment R for the first, 0.585 enrichment R for the second.

Compared with B13, B14 is higher in binding signal: 0.955 enrichment R for the first, 1.5 enrichment R for the second.

In the case of B15, the binding signal is reported as 1.47 enrichment R.
